From PubChem BioAssay (NCI)
This is part of a sample that, as a whole, favours compounds with a hit. Of some 79,000 tested, about 15% had one in any assay. No stated cut-off is given here; in the data, active means growth inhibition above about 70%; inactive means the rest.

Columns and labels:
[1] = NCI Yeast Anticancer Drug Screen. Data for the rad50 strain (AID 155);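 further: 0% = growth of vehicle-only cultures of the same strain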; conditions: S. cerevisiae rad50 strain growth inhibition; at 50.0 µM; hits give high values
In short: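 Relative growth inhibition (compound vs vehicle) was measured in yeast with a defined repair-gene alteration.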

[2] = NCI Yeast Anticancer Drug Screen. Data for the mec2-1 strain (AID 157); conditions: S. cerevisiae mec2-1 strain, at 50.0 µM, hits give high values
In short: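 Yeast mec2-1 mutant treated with compound. Readout: growth inhibition vs vehicle controls.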

[3] = NCI Yeast Anticancer Drug Screen. Data for the sgs1 mgt1 strain (AID 161);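 further: 0% = growth of cultures given vehicle only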; conditions: S. cerevisiae sgs1 mgt1 strain, at 50.0 µM, hits give high values
In short: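 Genetically altered yeast, compound exposure, growth inhibition relative to vehicle.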

[4] = NCI Yeast Anticancer Drug Screen. Data for the cln2 rad14 strain (AID 165);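 further: 0% = growth equal to vehicle treated cultures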; conditions: S. cerevisiae cln2 rad14 strain, at 50.0 µM, hits give high values
In short: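 cln2 rad14 yeast strain; compound exposure; growth inhibition read vs vehicle controls.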

[5] = NCI Yeast Anticancer Drug Screen. Data for the bub3 strain (AID 167); conditions: S. cerevisiae bub3 mutant strain, at 50.0 µM, hits give high values
In short: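 Screening used yeast with an engineered genetic alteration affecting cell cycle control. Compound-exposed cultures were compared with vehicle cultures, and reduced growth was taken as inhibition.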

[6] = NCI Yeast Anticancer Drug Screen. Data for the mlh1 rad18 strain (AID 175); conditions: S. cerevisiae mlh1 rad18 strain growth inhibition; at 50.0 µM; hits give high values
In short: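 Yeast w/ defined DNA-repair lesions; compound exposure; growth vs vehicle controls → % inhibition.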

Measured: growth inhibition

O=Cc1ccc(O)c(O)c1
inactive: [1] 17.6% | [2] -6.5% | [3] 11.6% | [4] 7.75% | [5] 4.05% | [6] 18.9%

O=S(=O)(O)c1ccc(O)c(C2CCCCC2)c1
inactive: [1] -7.1% | [2] -8.4% | [3] -21.1% | [4] -23.2% | [6] 31.4%

O=C(CCl)Oc1ccc([N+](=O)[O-])cc1
inactive: [1] 20.8% | [2] 21.9% | [3] 23.8% | [4] 11.7% | [5] 19.8% | [6] 26.6%

Oc1cccnc1CN1CCCC1
inactive: [1] 1.15% | [2] -12.8% | [3] 2.3% | [4] 1.7% | [5] -5.8% | [6] 18.4%

CCCCN(C=S)CCCC
inactive: [1] 9.65% | [2] -2% | [3] -5.7% | [4] 13.7% | [5] -2.2% | [6] 10.7%

Cc1ccc[n+](CCC(N)=O)c1
inactive: [1] -18.4% | [2] -41.4% | [3] -10.8% | [4] 1.2% | [5] -16.1% | [6] -6.75%

COc1cccc(C(=O)NNC(=O)c2cccc3ccccc23)c1
inactive: [1] -47.2% | [2] -59.1% | [3] -26.8% | [4] -10.4% | [5] -34.2% | [6] -20.9%

c1ccc(-c2ccc3ccccc3c2)cc1
inactive: [1] 7.35% | [2] -6.65% | [3] -3.3% | [4] -2.65% | [5] -0.8% | [6] -14.2%

CCOc1ccc(NC(=S)N2CCC(CCCC3CCN(C(=S)Nc4ccc(OCC)cc4)CC3)CC2)cc1
inactive: [1] -6.6% | [2] -31.9% | [3] -15.1% | [4] 14.9% | [5] -9.05% | [6] -11.4%

C=C1C(=O)C2CCN1CC2
inactive: [1] 1.05% | [2] -15.8% | [3] -15.8% | [4] 2.95% | [5] -18.1% | [6] -21.2%

O=C(Nc1ccc([N+](=O)[O-])cc1)C(=O)Nc1ccc([N+](=O)[O-])cc1
inactive: [1] -8.7% | [2] -24.2% | [3] 11.6% | [4] -7.55% | [6] 5.3%

Clc1cccc(Cl)c1C1CSc2ccccc2N=C1c1ccccc1 (configuration not stated)
inactive: [1] -2.55% | [2] 8.9% | [3] 16.3% | [4] 11% | [6] 3.65%

COC1OC(COC(C)=O)C(OC(C)=O)C(OC(C)=O)C1OC(C)=O (configuration not stated)
inactive: [1] 10.7% | [2] 3.05% | [3] 47.2% | [4] -28.6% | [6] 13.2%

COc1ccc(Nc2cc(Cl)ccc2C(=O)O)cn1
inactive: [1] 4.25% | [2] 0.6% | [3] -6.95% | [4] 17.9% | [6] -4.55%

CC(C)(C)CC1(C)NC(=O)NC1=O (configuration not stated)
inactive: [1] -7.3% | [2] 8.25% | [3] 13.1% | [4] -58.2% | [6] 8.45%

C1C[S+]2CC[S+]1CC2
inactive: [1] 3.5% | [2] 28.9% | [3] 24.3% | [4] -5.95% | [6] 28.2%

CCOC(=O)c1c(C)[nH]c(C)c1C=O
inactive: [1] 16.6% | [2] -0.05% | [3] 3.15% | [4] -1.15% | [6] 3.9%

CCOC(=O)/C(O)=C(\C=N\C(=S)Nc1ccc(Cl)c(Cl)c1)C(=O)OCC
inactive: [1] 43.6% | [2] 11.2% | [3] 38.5% | [4] 6.65% | [6] 50.6%

Cc1cc2c(C(C)C)c(O)c(O)c(C=Nc3ccccc3[N+](=O)[O-])c2c(O)c1-c1c(C)cc2c(C(C)C)c(O)c(O)c(C=Nc3ccccc3[N+](=O)[O-])c2c1O
inactive: [1] -13.9% | [2] -19.6% | [3] -19.6% | [4] -21.8% | [6] -2.3%

NNC(=O)N/N=C1\C(=O)N(c2nccs2)C(=O)C(=O)C1c1nc2ccccc2s1 (configuration not stated)
inactive: [1] -26.1% | [3] -33% | [4] 10.8% | [5] -5.15%

NC(=O)OCCO
inactive: [1] 19.2% | [2] 6.45% | [3] 10.9% | [4] 9.65% | [6] 26.5%

COc1cc(C(=O)O)c(O)c(C(C)(C)C)c1
inactive: [1] 19.4% | [2] 4.25% | [3] 17.9% | [4] -2.45% | [6] 8.5%

C/C(Cc1ccccc1)=N\O
inactive: [1] 3.75% | [2] 3.1% | [3] -20.6% | [4] 19.8% | [6] 7.25%

COc1ccc(C)cc1NC(=O)SC(C)C
inactive: [1] -9.75% | [2] -18.9% | [3] 9.4% | [4] -5.2% | [6] 6.1%

NCCCN1CCCC1=O
inactive: [1] -20.1% | [2] -21.3% | [3] -14.8% | [4] 1.8% | [6] -15.1%

C[n+]1cc2cc3c(cc2c2ccccc21)OCO3
inactive: [1] 23.5% | [2] 35% | [3] 30% | [4] 13.1% | [6] 39.5%

COC1=C(OC)C(=O)C(SC/C=C(\C)CCCC(C)CCCC(C)CCCC(C)C)=CC1=O (configuration not stated)
inactive: [1] -31.8% | [2] -24.4% | [3] -43.5% | [4] 16.6% | [6] -61.1%

CC1(C)CCC(C)(C)NC(=S)N1
inactive: [1] 13.3% | [2] -8.35% | [3] 21.2% | [4] 1.9% | [6] 11.1%

Cc1cc(=O)n(Nc2ccccc2)c(O)c1C#N
inactive: [1] 3.45% | [2] -19% | [3] 0.3% | [4] 2.65% | [6] 3.15%

NNc1ncnc2c1ncn2C1OC(CO)C(O)C1O (configuration not stated)
inactive: [1] -9.85% | [3] 0.15% | [4] -21.9% | [5] 1.45%

O=C(c1cccc(C(=O)c2ccc3c4c(cccc24)C(=O)N(c2ccccc2)C3=O)c1)c1ccc2c3c(cccc13)C(=O)N(c1ccccc1)C2=O
inactive: [1] -35.5% | [2] -36.8% | [3] -23.1% | [4] 12.1% | [6] -20.8%

O=C(CCCl)OCCOc1ccccc1
inactive: [1] -9.85% | [2] 4.3% | [3] -15.1% | [4] 21.9% | [6] 6.55%

Cc1ccc(O)c(N)c1
inactive: [1] 2.1% | [2] -12.5% | [3] -20.3% | [4] 2.35% | [6] 0.95%

CC1CCC(C)(C)c2ccccc21 (configuration not stated)
inactive: [1] 2.65% | [2] -7.25% | [3] -2.5% | [4] -2.5% | [6] 2.3%

CC(=O)O[C@H]1CC[C@]2(C)C3=C(C(=O)C[C@H]2C1(C)C)[C@]1(C)CC[C@H]([C@H](C)CCC(=O)O)[C@@]1(C)CC3=O
inactive: [1] 42.8% | [2] -8.05% | [3] 33.2% | [4] 3.5% | [6] 0.4%

CCCCCCCCCCC(=O)CCCCCCCCCC
inactive: [1] 7.15% | [2] -12.2% | [3] 8.1% | [4] 16.8% | [6] 7.05%

Cc1ccc(NCN2C(=O)c3ccccc3C2=O)c(C)n1
inactive: [1] 4.7% | [2] -28.4% | [3] 8.05% | [4] 11.3% | [6] -0.65%

NC(=O)N1CCOCC1
inactive: [1] 15.2% | [2] -7.9% | [3] -12.9% | [4] -27.4% | [6] 17.9%

Cn1/c(=N\N=C\c2ccccc2OCCO)sc2ccccc21
inactive: [1] -2.7% | [2] 17.9% | [3] 18.8% | [4] 9.7% | [6] 4.3%

Nc1ncnc2c1ncn2C1OC(CO)C2OC21 (configuration not stated)
inactive: [1] -12.6% | [2] -7.85% | [3] 2.05% | [4] 12.5% | [6] -30.4%

Nc1nc2nnc(-c3ccccc3)c(-c3ccccc3)n2n1
inactive: [1] 12.8% | [2] 14.1% | [3] 6.4% | [4] 13.8% | [6] -8.8%

O=C(O)Cc1ccc(Cl)cc1
inactive: [1] 22.2% | [2] -15.3% | [3] 29% | [4] 3.65% | [6] 0%

O=[n+]1ccn([O-])c2ccccc21
inactive: [1] 11.3% | [2] 8.45% | [3] 9.05% | [4] -52.2% | [6] 20.6%

NC(=O)NCCO
inactive: [1] -17.5% | [2] 4.1% | [3] 13.8% | [4] -18.6% | [6] 13.3%

CN=S(=O)(OCCCCCOS(=O)(=NC)c1ccc(C)cc1)c1ccc(C)cc1 (configuration not stated)
inactive: [1] 3.75% | [2] -33.8% | [3] -22.9% | [4] -43.4% | [6] -34.9%

CC(C)C(C)(C)C(=O)C(C)(C)C(C)(C)C
inactive: [1] -12.2% | [2] -2.65% | [3] -9.7% | [4] -35.5% | [6] 7.95%

Cc1cc(NC(=O)c2ccccc2)c(Cl)cc1N
inactive: [1] -26.4% | [2] -33.9% | [3] -11.9% | [4] -13.4% | [6] -7.95%
